Experimental data reported in ChEMBL document CHEMBL3988442, “University of Dundee, Small-Polar-MMV Screening Library” (2021).
The campaign covered roughly 48,000 compounds. About 13,000 (27%) showed an effect of 50% or more. The list shows a part of the results.

What follows are compounds tested on Wolbachia pipientis (assay: Anti-Wolbachia Cell-Based Screen). Details: 5 µM.
Assay type: functional
Design: scale not given: in the data most compounds retested in dose-response had high values
In the case of `COCC1c2nnn(CC3CC3)c2CCN1C(=O)c1sccc1C` (centres undefined), the “Percent Effect” value is reported as 4.054%. `O=C(O)C(F)(F)F.O=C(O)C(F)(F)F.O=C1COC2(CCN(Cc3cccnc3)CC2)CN1c1ccccc1` was tested, and the “Percent Effect” value was 95.43%. In the case of `CC(C)(C)c1cc(C[C@H]2CNCC[C@H]2CC(=O)N2CCCCC2)no1`, the “Percent Effect” value is reported as 3.52%. `CN1C[C@@H](NC(=O)CC(C)(C)C)C[C@H]1c1nc(-c2cnccn2)no1` was tested, and the “Percent Effect” value was -6.894%. `Cc1nc(C)n(CC2CCCN2Cc2cc(C)on2)n1` (centres undefined) was tested, and the “Percent Effect” value was -8.278%. For `O=c1[nH]c(NC2CCCC2)nc2nccc(-c3ccco3)c12`, the “Percent Effect” value was 15.07%. For `Cc1ccc(C2C3=C(COC3=O)Nc3[nH]nc(C)c32)cc1C` (centres undefined), the “Percent Effect” value was 8.246%. `O=C(NCC1(Sc2ccccc2)CC1)c1cc[nH]n1` was tested, and the “Percent Effect” value was 109.2%. With `CNC(=O)Cc1ccccc1NC(=O)NCc1ccc(SC)cc1` the “Percent Effect” value was -2.376%. With `CN(C)C1CCN(C(=O)c2cccc(S(=O)(=O)NCC3(C)COC3)c2)C1` (centres undefined) the “Percent Effect” value was 24.95%. With `COc1cccc(S(=O)(=O)NC2CNC(=O)C2)c1` (centres undefined) the “Percent Effect” value was 1.379%. In the case of `CCCn1nc(C)c(CNC(=O)C2COc3c(cccc3OC)C2)c1C` (centres undefined), the “Percent Effect” value is reported as -7.419%. In the case of `C[C@@H]1CN(Cc2c[nH]c(CC3CCCC3)n2)CC[C@]1(C)O`, the “Percent Effect” value is reported as 8.823%. For `CC1(c2ccccc2)CCC(=O)N(CCN2CCOCC2)C1` (centres undefined), the “Percent Effect” value was 8.315%. With `O=C(CCc1ccccc1F)NS(=O)(=O)c1ccc2c(c1)OCCCO2` the “Percent Effect” value was 3.529%. In the case of `O=C(O)C(F)(F)F.O=C(O)[C@]12CCCN(Cc3ccsc3)C[C@H]1CN(c1ncccn1)C2`, the “Percent Effect” value is reported as 0.06928%. For `CCc1nsc(NC2CC(=O)N(C3CC3)C2)n1` (centres undefined), the “Percent Effect” value was 5.167%. In the case of `Cc1occc1C(=O)N1CCC2(CCCN(CC3CC3)C2=O)C1` (centres undefined), the “Percent Effect” value is reported as -3.086%. For `CN(Cc1cccnc1)[C@@H]1CN(C(=O)NC2CC2)[C@@H]2CCCO[C@H]12.O=C(O)C(F)(F)F.O=C(O)C(F)(F)F`, the “Percent Effect” value was 101%. `Cc1cc2[nH]c(CN3CCOC(c4ccc(Cl)cc4)C3)cc(=O)n2n1` (centres undefined) was tested, and the “Percent Effect” value was -2.359%. `CN1CCCc2cc(CNC(=O)c3ccncc3)ccc21` was tested, and the “Percent Effect” value was 7.884%. `Cc1ccccc1C(C#N)NC(=O)CCCOc1cccnc1` (centres undefined) was tested, and the “Percent Effect” value was 81.76%. For `CCc1noc(C(C)N(C)CC(=O)Nc2c(C)cccc2C)n1` (centres undefined), the “Percent Effect” value was -11.68%. For `O=C(NCCCn1ccnc1)c1csc2c1CCCC2`, the “Percent Effect” value was 4.867%. With `Cn1cc(CNCCc2nccs2)c(-c2cccnc2)n1` the “Percent Effect” value was 5.46%. In the case of `CC(C)C(=O)NCc1cccc(N2CCCCC2=O)c1`, the “Percent Effect” value is reported as -5.894%. `O=C(c1ccc(=O)[nH]c1)N1C[C@@H]2CC[C@H](C1)N(Cc1ccccc1)C2` was tested, and the “Percent Effect” value was 87.59%. With `Cc1ccc2cc(CNCCN3CCCC3)c(=O)[nH]c2c1` the “Percent Effect” value was 112.1%. For `Cc1ccc(C(=O)N2CCC(C(F)(F)F)CC2)cc1N1CCNC1=O`, the “Percent Effect” value was 18.95%. For `CCO[C@@H]1C[C@H]2CN(Cc3ccc(C)o3)CCN2C1.O=C(O)C(F)(F)F.O=C(O)C(F)(F)F`, the “Percent Effect” value was -6.795%. With `O=C(COCc1nc(-c2ccncc2)no1)NC1CCCCC1` the “Percent Effect” value was -10.3%. `CCN1CCCC1CNCc1cc2cc(C)c(C)cc2[nH]c1=O` (centres undefined) was tested, and the “Percent Effect” value was 108.5%. In the case of `CC(NC(=O)Cn1cc(C(N)=O)c(-c2ccccc2)n1)C1CC1` (centres undefined), the “Percent Effect” value is reported as 6.248%. For `Cc1nnc(N2C[C@H](Oc3ccccn3)[C@H]3OCCC[C@H]32)s1.O=C(O)C(F)(F)F.O=C(O)C(F)(F)F`, the “Percent Effect” value was -4.759%. `Cn1ccnc1CN1CCC2(CC1)CN(c1ccccn1)CCO2.O=C(O)C(F)(F)F.O=C(O)C(F)(F)F` was tested, and the “Percent Effect” value was -7.538%. In the case of `Cc1ccccc1[C@@H]1CN(CCCS(=O)(=O)N(C)C)C[C@H]1C(=O)O`, the “Percent Effect” value is reported as -19.2%. `CN(C)Cc1cc(=O)n2c(n1)CN(S(=O)(=O)C1CC1)CCC2.O=C(O)C(F)(F)F` was tested, and the “Percent Effect” value was 96.54%. In the case of `COCCNC(=O)c1cc(S(=O)(=O)N2CCCCCC2)cs1`, the “Percent Effect” value is reported as 97.81%. With `COCCCN1C(=O)CC[C@H]2CN(Cc3cc4ccccc4o3)CC[C@H]21` the “Percent Effect” value was -11.4%. With `Cc1cc(C2CCC2)nc(N2CC(n3cccn3)C2)n1` the “Percent Effect” value was 18.14%. In the case of `Cc1cc(C)c2c(N3CCN(CCN4CCOCC4)CC3)ncnc2n1`, the “Percent Effect” value is reported as 8.578%. In the case of `N#Cc1cnc(NCc2ccc(C(=O)NC3CC3)cc2)c(Cl)c1`, the “Percent Effect” value is reported as -6.229%. In the case of `Cc1ccc(CS(=O)(=O)Cc2nc(N)nc(N(C)C)n2)cc1`, the “Percent Effect” value is reported as 10.59%. `COc1ccc(CNC(=O)C2=NN(c3ccc(C)cc3)C(=O)CN2)cc1` was tested, and the “Percent Effect” value was -36.41%. With `CS(=O)(=O)NCC1CCN(C(=O)Oc2ccccc2)CC1` the “Percent Effect” value was -10.63%. In the case of `C1CN(c2nc3c(c(NC4CC4)n2)CN(CC2CCOC2)CC3)CCO1` (centres undefined), the “Percent Effect” value is reported as -9.007%. For `Cn1nccc1-c1cnc2n1CCNC21CCN(C(=O)C2(C)CC2)CC1`, the “Percent Effect” value was 92.03%. With `Cc1nc(CCCNC(=O)C2CC(=O)N(C3CC3)C2)sc1C` (centres undefined) the “Percent Effect” value was 0.5008%. For `CN(CC1(C)COC1)C(=O)c1cc(-c2ccn(C)n2)nc2ccccc12`, the “Percent Effect” value was 106.6%. With `CNc1snc(C)c1C(=O)N1CCCC(n2nc(C)cc2C)C1` (centres undefined) the “Percent Effect” value was -4.797%. For `CC(C)CN(Cc1ccc(-n2cncn2)cc1)Cc1ccccn1`, the “Percent Effect” value was 111.5%. With `Cc1nc2ccccn2c1CN(Cc1cccnc1)CC1CCCO1` (centres undefined) the “Percent Effect” value was -2.807%. For `Cc1ccc(C(=O)NCC2(O)CCOCC2)cc1F`, the “Percent Effect” value was -12.72%. `Cc1nc(N2CCOCC2)sc1C(=O)NCC(C)(C)N1CCCCC1` was tested, and the “Percent Effect” value was 59.39%. In the case of `COc1ccc(-c2nc(CN3CC(n4cc(C)cn4)C3)no2)cc1`, the “Percent Effect” value is reported as 7.343%. For `Cc1cc(-c2n[nH]c3c2CN(S(=O)(=O)c2ccsc2)CC3)c(C)o1`, the “Percent Effect” value was 6.081%. For `CC(C)NC(=O)[C@H]1C[C@@H]2[C@@H](C1)OCCN2Cc1cccs1.O=C(O)C(F)(F)F`, the “Percent Effect” value was -8.796%. For `Cc1nn(C)c2nc(N(CCN(C)C)CC3CCCO3)sc12` (centres undefined), the “Percent Effect” value was 2.651%. `Cc1csc(N2CCCN(C(=O)c3ccsc3)CC2)n1` was tested, and the “Percent Effect” value was 30.07%.
